Measured values published in PubChem BioAssay AID662 (National Center for Advancing Translational Sciences (NCATS), 2007).
In all, about 71,000 compounds went through this assay and about 1,800 (2.5%) were called active. Not shown: some 26% with an inconclusive outcome. This excerpt belongs to a sample that is enriched for actives. Unmarked numbers belong to inactive results. Calls follow the shape of the dose curve; as a rule, active = well fitted activation curve with a large enough effect in the signal ratio, with a control signal flat (not every such curve was filed as active); inconclusive = small, poorly fitted or top-dose-only effect, or effect the other way, or a change in a side signal; inactive = flat fitted curve, though single readings scatter; the % refers to the signal ratio.

Test: Cell signaling CRE-BLA (Fsk stim); as to activity change, negative = inhibition: % of control where 0% means no effect
Conditions: CHO CRE-bla reporter (cAMP response element driving beta-lactamase), forskolin EC10, beta-lactamase ratio; series mostly up to 38.2 µM; activity change, negative = inhibition: at the top concentration
In short: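 Reporter-gene assay: CHO cells with beta-lactamase behind cAMP responsive elements, co-treated with compound and EC10 NKH 477 for 3 hours at 37 degrees Celsius. Activity came from the 460/530 nm CCF4 emission ratio.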
Potency is read from the fitted curve at half-maximal effect.

SMILES | activity change, negative = inhibition | Potency
CCOC(=O)c1cc(-c2nnc(-c3cc(OC)c(OC)c(OC)c3)o2)c(C)nc1C | 13.5% | –
C=C(C)C1CC=C(C)C(O)C1 (configuration not stated) | -2.45% | –
COc1ccc(N2CCN(C(=O)CSc3nc4cc(OC)c(OC)cc4cc3C#N)CC2)cc1 | – | 10 µM (active)
CC(=O)Nc1cccc(Oc2cc(C#N)c(C#N)cc2N2CCOCC2)c1 | – | 5.01 µM (active)
COc1ccc(Oc2ncc3nc(-c4ccc(F)cc4)c(=O)n(C)c3n2)cc1 | -0.0632% | –
CCN(CC)CCCCn1c(-c2ccccc2)nc2c(N3CCOCC3)nc(C)nc21 | 2.26% | –
CC(=O)NC(C)(C)C1CC=C(C)/C(=N\O)C1 (configuration not stated) | -6.01% | –
CS(=O)(=O)N(CC(=O)N1CCN(Cc2ccc3c(c2)OCO3)CC1)c1ccc2c(c1)OCO2 | -2.17% | –
C/C=C1\C(=O)C[C@@H]2[C@@H]3CCC4=CC(=O)CC[C@@]4(C)[C@H]3CC[C@@]12C | 11.9% | –
COc1ccc(Oc2ncc3nc(C)c(=O)n(-c4ccccc4)c3n2)cc1 | 3.91% | –
O=C(C(Cc1ccccc1)n1cccc1)N1CCN(C2CCCCC2)CC1 (configuration not stated) | -11.6% | –
CCCCn1c(CCCNC(=O)CC)nc2ccccc21 | -6.76% | –
Fc1ccc(Br)cc1/C=N/n1cnnc1 | -0.497% | –
COc1cccc(Nc2ncc3ncc(=O)n(C4CC4)c3n2)c1 | 5.13% | –
Cc1cc(C)c2c(n1)nn1c(-n3ccnc3)cc(C)nc21 | – | 6.31 µM (active)
COc1ccc(CCN=C2SCC(=O)N2C)cc1OC | 9.19% | –
Cc1ccc(C(=O)OCC(=O)NCc2ccc3c(c2)OCO3)s1 | -8.63% | –
O=C(CCC(=O)OCC(F)(F)C(F)F)NCc1ccccc1 | -0.132% | –
C=CCOC(=O)COCCC(C)C | -7.88% | –
Cc1occc1C(=O)N1CCCc2ccccc21 | 0.434% | –
Cc1cccc(-n2nc3c(c2NC(=O)c2ccc(Br)o2)CSC3)c1C | -9.63% | –
CCn1cc(C(=O)NCc2ccc3c(c2)OCO3)c2cc(OC)c(OC)cc2c1=O | – | 2 µM (active)
